# Compounds with a hit are over-represented: about 22% of the library has one in this group of screens.
# LmPK inhibitor – LmPK (Leishmania mexicana) enzyme inhibition; Q27686; purified LmPK, Kinase-Glo ATP luminescence, 1 h; Potency, µM (highest dose often 57.5 µM), without a hit: top-dose activity change, negative = inhibition, actives largely listed as inhibitors; 290,000 compounds, 0.37% hits; AID 1721; note: potency is the fitted concentration of half-maximal effect; % is set by controls: 0 for no effect and ±100 for the full control effect
# Target sequence (Q27686 whole entry, looked up): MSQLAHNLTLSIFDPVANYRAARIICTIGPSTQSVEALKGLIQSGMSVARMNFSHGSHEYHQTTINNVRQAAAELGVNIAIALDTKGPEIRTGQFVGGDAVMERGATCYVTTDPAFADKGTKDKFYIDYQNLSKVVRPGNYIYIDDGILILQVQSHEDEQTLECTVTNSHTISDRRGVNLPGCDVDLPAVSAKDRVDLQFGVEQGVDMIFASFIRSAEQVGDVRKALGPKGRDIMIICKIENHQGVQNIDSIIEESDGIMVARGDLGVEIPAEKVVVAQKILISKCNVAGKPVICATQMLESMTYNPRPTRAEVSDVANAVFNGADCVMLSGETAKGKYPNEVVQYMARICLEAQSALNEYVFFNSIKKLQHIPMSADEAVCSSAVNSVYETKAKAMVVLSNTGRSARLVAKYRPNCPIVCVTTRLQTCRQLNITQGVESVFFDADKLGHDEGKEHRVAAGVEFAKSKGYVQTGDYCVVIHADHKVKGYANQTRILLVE
#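 Pyruvate kinase activity monitored as ATP production (luciferase luminescence). Conditions: 0.1 nM enzyme, 0.5 mM PEP, 0.1 mM ADP, 1 h, RT; normalized against uninhibited and no-enzyme wells.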
# Pf growth 48h – P. falciparum growth inhibition at 48 hours (one generation); P. falciparum luciferase growth in erythrocytes, 48 h; Potency, µM (highest dose often 28.7 µM), inactives show at the highest dose activity change, negative = inhibition, usual class: inhibitors; 310,000 compounds, 5.9% hits; note: potency is the fitted concentration of half-maximal effect; % is set by controls: 0 for no effect and ±100 for the full control effect
#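 Luciferase-expressing P. falciparum in infected erythrocytes (2% hematocrit, 0.1% parasitemia final) in RPMI 1640/0.5% Albumax were exposed to compound for 48 hours at 37 C, 5% CO2; growth read as luminescence.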
# CHX counter – counter-screen hit for Shiga toxin inhibitors, cycloheximide; cell reporter, cycloheximide protein synthesis inhibition counterscreen; max response, %; 300,000 compounds, 12% hits; AID 2314; in the data active = max response mostly above about 13%, no sharp cut-off; inactive = mostly below about 14%; note: read at 38.3 µM for the half of the compounds with a filed dose; 0% is about no effect
# Pf growth 96h – P. falciparum growth inhibition at 96 hours; P. falciparum luciferase reporter growth, 96 h; Potency, µM (top dose mostly 28.7 µM), for the others: top-dose activity change, negative = inhibition, hits mostly inhibitors; 320,000 compounds, 6.9% hits; AID 504834; note: potency is the fitted concentration of half-maximal effect; % is set by controls: 0 for no effect and ±100 for the full control effect
#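 Parasite growth measured via integrated firefly luciferase reporter in P. falciparum. Infected erythrocytes at 2% hematocrit, 0.05% parasitemia final were treated 96 hours at 37 C under 5% CO2, and luminescence was read.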
# Shiga toxin inh – blocks Shiga toxin action in Vero cells; Vero cells, Shiga toxin protein synthesis inhibition reporter; inhibition, % at 38.7 µM; 290,000 compounds, 9.2% hits; AID 2315; in the data active = inhibition mostly above about 28%, no sharp cut-off; inactive = mostly below about 43%; note: 0% is about no effect
# * = called active by the depositor; i = inactive; ? = inconclusive; · = not tested or not shown; + = active, no number; [ ] = another dose, or the depositor's remark. Unless noted, calls come from the whole dose curve; as a rule, active = well fitted inhibition curve with a large enough effect; inconclusive = small, poorly fitted or top-dose-only effect, or another doubt; inactive = no such curve, though single readings can be large or run the other way.
SMILES,LmPK inhibitor,Pf growth 48h,CHX counter,Pf growth 96h,Shiga toxin inh
Cn1c(O)c(N=NC(=O)c2ccco2)c2ccccc21,-22%,84%,44*,-3%,145*
CCCCCCOc1ccc(CN2CCN(CCO)CC2)cc1,-4%,102%,38*,·,61*
Cc1cccc(CCNc2nc3ccc(C)cc3n3cnnc23)c1,1%,161%,30*,?,74*
Cc1cnc(CNC(=O)C2CCC(=O)N(CCc3ccc(Cl)cc3)C2)cn1 (configuration not stated),-7%,-7%,4,?,8
CCCn1c(C)cc(C(=O)CSc2nc3nc(C)cc(C)n3n2)c1C,-1%,?,-2,9.3µM*,-4
O=c1c2ccccc2nc(/C=C/c2ccccc2O)n1-c1ccccc1O,0%,?,13,?,23
COc1ccc(/C=C/C(=O)N2CCN(C)CC2)cc1S(=O)(=O)N1CCCCC1,2%,-2%,-4,22%,-21
COc1ccc(-c2nc3ccccc3nc2-c2ccc(OC)c(OC)c2)cc1OC,0%,?,-1,-11%,6
CCn1nnc(NC(=O)c2ccc(-c3ccccc3[N+](=O)[O-])o2)n1,-4%,-10%,17*,3%,38
CC1CCC2C(C)C(=O)OC3OC4(C)CCC1C32OO4 (configuration not stated),1%,0.0033µM*,-7,16%,9
COc1cc(C(O)P(=O)(OC2CCCCC2)c2ccc(N(C)C)cc2)cc(OC)c1OC (configuration not stated),3%,?,-1,13µM*,-10
CCn1cc(CN2CCC(n3nccc3NC(=O)c3ccc(OC)cc3)CC2)cn1,-3%,-19%,-6,13%,-9
CCn1nnc(NC(=O)c2ccc(Br)o2)n1,-7%,25%,4,-3%,27
Cn1nnc(NC(=S)NC(=O)c2ccco2)n1,-1%,27%,8,-8%,7
CCN(CC)CCOC(=O)c1ccc(N/C=C(/C#N)c2nc(-c3cc4ccccc4oc3=O)cs2)cc1,2%,0.083µM*,1,0.15µM*,-4
Cn1nnc(NC(=O)c2ccccc2)n1,0%,32%,0,13µM*,16
CN1C2CCC1CC(OC(c1ccccc1)c1ccc(Cl)cc1)C2 (configuration not stated),·,4.8µM*,·,9%,·
O=c1c2ccccc2nc(/C=C/c2ccccc2)n1CCCO,0%,?,11,1%,6
O=C(NCc1nnc(SCC(=O)N2CCOCC2)o1)c1c(F)cccc1Cl,2%,32%,15,?,14
CC(C)(C)C1CCc2c(sc(NC(=O)c3cccs3)c2C(=O)N2CCCCC2)C1 (configuration not stated),7%,·,-3,212%,1
COc1cccc(NC(=O)Cn2c(=O)c3c(ncn3Cc3ccccc3)n(Cc3ccccc3)c2=O)c1,1%,·,18,0.83µM*,16
O=C(Nc1nc2c(s1)CCCC2)c1ccc(Br)s1,-7%,-54%,42*,16%,111*
Cc1nn(-c2ccccc2)c(C)c1/C=N\NS(=O)(=O)c1ccc(Cl)cc1,11%,·,-2,14%,-10
CC(C)CSC1=NSC2=NC(=O)/C(=C\c3coc4ccccc4c3=O)C(=N)N12,4%,48%,27*,-1%,71*
CNc1nc(SC(C)C(=O)Nc2ccc(Cl)c(Cl)c2)nc(N2CCOCC2)n1 (configuration not stated),4%,-5%,2,37%,-17
SMILES,LmPK inhibitor,Pf growth 48h,CHX counter,Pf growth 96h,Shiga toxin inh
NNc1n[nH]c(=S)n1N,0%,?,40*,-16%,63*
O=S(=O)(Nc1ccc(S(=O)(=O)N2CCCC2)cc1)c1ccccc1Br,·,-12%,·,-19%,·
COc1cccc(NC(=O)Cn2c(=O)n(-c3cc(OC)c(OC)c(OC)c3)c(=O)c3ccccc32)c1,-3%,10µM*,7,?,-5
CC(C)CN(C(=O)COC(=O)CSc1ccc(Br)cc1)C1CCS(=O)(=O)C1 (configuration not stated),·,0%,·,22%,·
FC(F)Oc1ccc(NC(=S)NC23CC4CC(CC(C4)C2)C3)cc1,-5%,4.1µM*,25*,4.1µM*,59*
O=C1C[C@@H](c2ccc(O[C@@H]3O[C@H](CO)[C@@H](O)[C@H](O)[C@H]3O)cc2)Oc2cc(O)ccc21,-3%,3%,20*,-13%,+
CN1CCC(OC(c2ccccc2)c2ccccc2)CC1,6%,-17%,-2,?,-6
COc1ccc(C(=O)Nc2ccc(N3CCCC3)cc2)cc1,-23%,·,10,4.1µM*,12
COc1ccccc1OCCCn1c(=O)sc2ccccc21,3%,-2%,28*,8%,103
CCOC(=O)N1CCN(C(=O)C2CCN(S(=O)(=O)CC)CC2)CC1,-6%,2%,-1,1.7µM*,-19
Cn1nnc(NC(=S)NC(=O)c2cc3ccccc3o2)n1,5%,6%,11*,?,-1
COc1cc(/C=C(/C#N)c2nc(-c3cc4ccccc4oc3=O)cs2)cc([N+](=O)[O-])c1O,-4%,2.3µM*,0,?,-14
Cc1ccc2[nH]c(=O)c(C(c3nnnn3CC3CCCO3)N3CCCc4ccccc43)cc2c1 (configuration not stated),10%,13µM*,-3,20%,10
N#Cc1ccc(CN2CCN(C(=O)c3ccc(S(=O)(=O)N4CCCCCC4)cc3)CC2)cc1,·,13µM*,·,?,·
Cc1ccc(N(C(=O)CS(=O)CC(=O)Nc2ccc(F)cc2)C(C(=O)NC2CCCCC2)c2ccco2)cc1 (configuration not stated),0%,?,3,-30%,12
FC(F)Oc1ccc(NC(=S)Nn2cnnc2)cc1,-3%,-17%,0,0%,-5
Cc1ccc(NS(=O)(=O)c2c(C)[nH]c(C)c2C(=O)N2CCCC2)cc1Cl,2%,4%,-9,12%,-15
O=C(NC(Cc1c[nH]c2ccccc12)C(=O)OCC(=O)c1cccc2ccccc12)c1cccs1 (configuration not stated),-10%,-18%,5,-3%,-2
CCCn1c(C)cc(/C=C(\C#N)C(=O)OCC(=O)NC(=O)NCC)c1C,0%,1%,6,·,18
Oc1ccc(Cl)cc1Sc1cc(Cl)ccc1O,·,?,·,13µM*,·
Cc1ccccc1-c1cc(C(=O)NCC2CC2)nn1CC1CC(c2cccc([N+](=O)[O-])c2)=NO1 (configuration not stated),·,5.2µM*,·,2.6µM*,·
CCn1c(=O)n(CC(=O)Nc2cccc(OC)c2)c(=O)c2ccccc21,2%,1%,11,75%,19
CC(C)COC(=O)Nc1nnc(SCc2ccccc2F)s1,2%,14%,7,?,-11
O=C(NN1C(=O)CSC1=S)c1cccnc1,0%,3%,-3,7%,-12
CCN(CC)CCOC(=O)c1ccc(N/C=C(/C#N)c2nc(-c3ccc4c(c3)OCO4)cs2)cc1,3%,1µM*,31*,1.3µM*,25

# High-throughput results from PubChem BioAssay.
